Among the data in PubChem BioAssay (NCI) are growth values, retold here.

About 83,000 compounds went through this panel and 20% of them were active in at least one assay; those are over-represented in the sample as a whole.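 For each line, cells grew in 96-well plates with the test compound present at a single concentration for 48 hours.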 Unmarked numbers belong to inactive results. Active and inactive are the calls of the source. Rule for the calls: active = growth percent below 10; inactive = the rest.

Test systems include NCI-H23 lung; NCI-H226 lung; NCI-H322M lung; HOP-62 NSCLC; NCI-H460 lung; HOP-92 NSCLC; NCI-H522 lung; A549/ATCC NSCLC; 786-0 renal; COLO 205 colon; DU-145 prostate; K-562 leukemia; MALME-3M melanoma; MDA-MB-231 breast; RXF 393 renal; SF-268 CNS; SF-295 CNS; SF-539 CNS; UACC-257 melanoma; M14 melanoma.
What all share (test): NCI-60 one-dose screen, 48 h (100 = growth as untreated, 0 = no growth, -100 = all killed)
What all share (conditions): 10 µM unless noted

Turning to `N#CC1=C(N)Oc2c(c(=O)[nH]c3ccc(Cl)cc23)C12C(=O)c1ccccc1C2=O`, the growth in the experiment with NCI-H23 lung is 93.4%; in the experiment with NCI-H226 lung it was 88.2%; with NCI-H322M lung, 93%; with HOP-62 NSCLC, 88.2%; with NCI-H460 lung it was 92.5%; in the experiment on HOP-92 NSCLC, 98.6%. The growth with NCI-H522 lung is 105%; in the experiment on A549/ATCC NSCLC it was 93.6%; in the experiment on 786-0 renal it was 96.4%; in the experiment with COLO 205 colon, 110%; in the experiment with DU-145 prostate, 106%; in the experiment with K-562 leukemia, 126%. The growth was 95% in the experiment with MALME-3M melanoma; 90.3% in the experiment with MDA-MB-231 breast; 101% with RXF 393 renal; 92% with SF-268 CNS; 104% with SF-295 CNS; 92.3% in the experiment on SF-539 CNS. Also, the values for the growth in the experiment on UACC-257 melanoma and with M14 melanoma were 101% and 97.8%, respectively.

As for `Nc1c(C(=O)Nc2ccccc2F)sc2nc3c(cc12)CCCC3`, the growth in the experiment with NCI-H23 lung is 51.2%; in the experiment with NCI-H226 lung, 63.5%; with NCI-H322M lung, 63.1%; in the experiment on HOP-62 NSCLC, 23.7%; with NCI-H460 lung, 12%; in the experiment on HOP-92 NSCLC, 11.9%. Also, the growth is 23% in the experiment with NCI-H522 lung; 39.5% in the experiment on A549/ATCC NSCLC; 33.2% in the experiment on 786-0 renal; 13% in the experiment on COLO 205 colon; 26.8% in the experiment on DU-145 prostate; 14.1% with K-562 leukemia. Besides, the growth in the experiment with MALME-3M melanoma was 62.9%; in the experiment on MDA-MB-231 breast it was 45.1%; in the experiment with RXF 393 renal, 39.2%; in the experiment on SF-268 CNS it was 50.4%; in the experiment with SF-295 CNS it was 21.9%; in the experiment on SF-539 CNS, 6.85% (active). In addition, the growth in the experiment on UACC-257 melanoma was 61.6%; in the experiment with M14 melanoma it was 33.5%.

Take `CCNCCNc1cc(C2CCCCC2)c(C#N)c2nc3ccccc3n12`: the growth was 44.7% in the experiment on NCI-H23 lung; 15.3% in the experiment with NCI-H226 lung; -3.13% (active) with NCI-H322M lung; 16.1% with HOP-62 NSCLC; -23.4% (active) with NCI-H460 lung; -24.5% (active) in the experiment with HOP-92 NSCLC. For the same molecule, the growth in the experiment on NCI-H522 lung was -9.52% (active); in the experiment on A549/ATCC NSCLC, 3.05% (active); with 786-0 renal it was 4.62% (active); with COLO 205 colon it was -52.8% (active); with DU-145 prostate, 32.6%; in the experiment with K-562 leukemia, -38.8% (active). The growth in the experiment with MALME-3M melanoma was -72.4% (active); in the experiment with MDA-MB-231 breast, -48.7% (active); in the experiment with RXF 393 renal it was -81.1% (active); in the experiment with SF-268 CNS, 22.3%; in the experiment on SF-295 CNS, -53.5% (active); in the experiment on SF-539 CNS, -88.8% (active). For the same molecule, the growth in the experiment with UACC-257 melanoma is -67.2% (active); in the experiment with M14 melanoma it was -66% (active).

Consider `COC1=CC(c2ccc[nH]2)=N/C1=C\c1[nH]c(C)c(CC(=O)OCc2ccccc2)c1CCC(=O)OCc1ccccc1`, for which the growth is -12.6% (active) with NCI-H23 lung; -12.8% (active) in the experiment on NCI-H226 lung; 34.7% with NCI-H322M lung; -22.2% (active) with HOP-62 NSCLC; 12.2% in the experiment on NCI-H460 lung; -26.1% (active) with HOP-92 NSCLC. Also, the growth in the experiment with NCI-H522 lung was -48.5% (active); in the experiment with A549/ATCC NSCLC, 5.29% (active); with 786-0 renal, -56.2% (active); with COLO 205 colon it was -45.6% (active); in the experiment with DU-145 prostate, 11.8%; with K-562 leukemia, -11.3% (active). Further, the growth in the experiment with MALME-3M melanoma was -62.1% (active); with MDA-MB-231 breast, -44.5% (active); in the experiment on RXF 393 renal it was -42.6% (active); in the experiment with SF-268 CNS it was -2.4% (active); in the experiment on SF-295 CNS, -62.3% (active); in the experiment on SF-539 CNS it was -78.1% (active). The growth with UACC-257 melanoma is -46% (active); with M14 melanoma, -78.2% (active).

Take `O=C(CSc1oc(-c2ccccc2)nc1S(=O)(=O)c1ccccc1)Nc1ccc(F)cc1`: the growth with NCI-H23 lung is 78.6%; in the experiment with NCI-H226 lung, 87%; in the experiment on NCI-H322M lung, 76.9%; in the experiment with HOP-62 NSCLC, 86.1%; in the experiment with NCI-H460 lung it was 93.5%; in the experiment on HOP-92 NSCLC, 2.48% (active). Besides, the growth was 72.2% in the experiment with NCI-H522 lung; 76.9% with A549/ATCC NSCLC; 59.1% in the experiment on 786-0 renal; 101% with COLO 205 colon; 110% in the experiment on DU-145 prostate; 75.4% in the experiment on K-562 leukemia. Besides, the growth was 56.4% in the experiment with MALME-3M melanoma; 75.6% in the experiment on MDA-MB-231 breast; 90.5% in the experiment on RXF 393 renal; 85.7% in the experiment with SF-268 CNS; 73.4% in the experiment with SF-295 CNS; 65.6% in the experiment with SF-539 CNS. Besides, the growth with UACC-257 melanoma is 92.5%; in the experiment with M14 melanoma, 90.2%.

For the molecule `COC1=CC(c2ccc[nH]2)=N/C1=C\c1[nH]c(C)c(CC(=O)NCc2ccccc2)c1C`, the growth with NCI-H23 lung is 23.9%; in the experiment on NCI-H226 lung it was 28.8%; in the experiment on NCI-H322M lung, 42.7%; in the experiment with HOP-62 NSCLC it was 20.6%; in the experiment with NCI-H460 lung, 10.9%; in the experiment on HOP-92 NSCLC, -7.96% (active). The growth was 17% in the experiment with NCI-H522 lung; 18.1% in the experiment with A549/ATCC NSCLC; -42.7% (active) in the experiment on 786-0 renal; 1.08% (active) in the experiment with COLO 205 colon; 34.7% in the experiment on DU-145 prostate; 0.172% (active) in the experiment on K-562 leukemia. The growth in the experiment with MALME-3M melanoma was -42.2% (active); in the experiment with MDA-MB-231 breast, 0.672% (active); in the experiment with RXF 393 renal, 30.5%; with SF-268 CNS, 11.3%; in the experiment on SF-295 CNS, -55.5% (active); in the experiment with SF-539 CNS it was 2.49% (active). In addition, the growth in the experiment with UACC-257 melanoma was -19.4% (active); in the experiment with M14 melanoma it was -49% (active).

For `Cc1[nH]c(C(=O)Nc2ccccc2OC2CCNCC2)c(Cl)c1Cl`, the growth in the experiment with NCI-H23 lung is 42.8%; in the experiment on NCI-H226 lung it was 98.6%; in the experiment on NCI-H322M lung it was 31.3%; with HOP-62 NSCLC, 11.4%; in the experiment on NCI-H460 lung it was 5.07% (active); in the experiment with HOP-92 NSCLC it was -2.05% (active). For the same molecule, the growth in the experiment with NCI-H522 lung is -24.7% (active); in the experiment with A549/ATCC NSCLC it was 27.3%; in the experiment on 786-0 renal, -56.6% (active); with COLO 205 colon it was -9.94% (active); in the experiment with DU-145 prostate, 16.4%; with K-562 leukemia, -2.5% (active). Also, the growth was -49.5% (active) in the experiment on MALME-3M melanoma; -43.4% (active) in the experiment with MDA-MB-231 breast; -85.4% (active) in the experiment on RXF 393 renal; 39.4% in the experiment with SF-268 CNS; -20.2% (active) in the experiment on SF-295 CNS; -94.1% (active) in the experiment on SF-539 CNS. Also, the growth in the experiment on UACC-257 melanoma is 13.7%; in the experiment with M14 melanoma it was -51.6% (active).

Consider `Nc1c(C(=O)Nc2ccncc2)sc2nc3c(cc12)C(O)CCC3` (stereo not given), for which the growth in the experiment with NCI-H23 lung was 93.3%; in the experiment with NCI-H226 lung, 90.2%; in the experiment on NCI-H322M lung, 84.1%; in the experiment with HOP-62 NSCLC, 98.7%; in the experiment with NCI-H460 lung, 102%; in the experiment with HOP-92 NSCLC, 88.2%. In addition, the growth in the experiment with NCI-H522 lung was 78.8%; in the experiment with A549/ATCC NSCLC, 91.9%; in the experiment with 786-0 renal, 93.8%; in the experiment with COLO 205 colon it was 113%; in the experiment with DU-145 prostate it was 96.8%; in the experiment with K-562 leukemia, 88.7%. Moreover, the growth with MALME-3M melanoma is 118%; in the experiment with MDA-MB-231 breast it was 96.8%; in the experiment with RXF 393 renal it was 107%; in the experiment on SF-268 CNS, 95.1%; in the experiment on SF-295 CNS, 106%; in the experiment with SF-539 CNS it was 96.2%. The figures for the growth with UACC-257 melanoma and in the experiment with M14 melanoma were 96.3% and 114%, respectively.
